# Measured values: the supplement of paper PMC7057948, “A genome-wide approach for identification and characterisation of metabolite-inducible systems” (Nature Communications, 2020)
# Key:
# Assay in all cases: relative induction of RFP reporter vs primary effector (background-corrected); higher = stronger activation of the biosensor
# Conditions in all cases: inducer concentration 5 mM; 6 h; Cupriavidus necator H16; minimal medium + 0.4% gluconate
# [1] = test system: AcoR/P_H16_RS19445 acetoin biosensor (pEH052)
# Method: (§1)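 C. necator H16 strains, each carrying one of 21 transcription factor/inducible promoter–mRFP biosensor plasmids, were grown in minimal medium in 96-well plates (robotic platform). Each was exposed to 46 structurally or metabolically related compounds at 5 mM at 30 °C. OD-normalised RFP fluorescence was read 6 h later and expressed as relative induction (%) = 100 × (FL compound − FL uninduced)/(FL primary inducer − FL uninduced); mean of n=4.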
# [2] = test system: AraC/P_araBAD L-arabinose biosensor (pEH176)
# Method: as §1
# [3] = test system: BenM/P_H16_RS09790 benzoate biosensor (pEH148)
# Method: as §1
# [4] = test system: FdsR/P_H16_RS03165 formate biosensor (pEH134)
# Method: as §1
# [5] = test system: GabR/P_H16_RS23655 GABA biosensor (pEH256)
# Method: as §1
# [6] = test system: HpdR/P_H16_RS18295 3-hydroxypropanoate biosensor (pEH010)
# Method: as §1
# [7] = test system: KynR/P_H16_RS14030 L-kynurenine biosensor (pEH136)
# Method: as §1
# [8] = test system: NahR/P_H16_RS08125 salicylate biosensor (pEH042)
# Method: as §1
# [9] = test system: OapR/P_H16_RS01330 beta-alanine biosensor (pEH147)
# Method: as §1
# [10] = test system: PcaQ/P_H16_RS30145 3,4-dihydroxybenzoate biosensor (pEH161)
# Method: as §1
# [11] = test system: PhgR/P_H16_RS05530 phenylglyoxylate biosensor (pEH155)
# Method: as §1
# [12] = test system: PhhR/P_H16_RS18365 L-phenylalanine biosensor (pEH137)
# Method: as §1
# [13] = test system: SauR/P_H16_RS13695 sulfonatoacetate biosensor (pEH157)
# Method: as §1
# [14] = test system: TtdR/P_H16_RS10665 tartrate biosensor (pEH083)
# Method: as §1
# [15] = test system: XdhR/P_H16_RS05055 xanthine biosensor (pEH154)
# Method: as §1
# [16] = test system: heterologous inducible system pEH002 (rhamnose/acrylate/cumate/itaconate set)
# Method: as §1
# [17] = test system: heterologous inducible system pEH020 (rhamnose/acrylate/cumate/itaconate set)
# Method: as §1
# [18] = test system: heterologous inducible system pEH040 (rhamnose/acrylate/cumate/itaconate set)
# Method: as §1
# [19] = test system: heterologous inducible system pEH086 (rhamnose/acrylate/cumate/itaconate set)
# Method: as §1
# 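Also: RFP excited at 585 nm with emission read at 620 nm, culture medium blanks subtracted from fluorescence and absorbance prior to normalisation.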
Compound,relative induction of RFP reporter [1],relative induction of RFP reporter [2],relative induction of RFP reporter [3],relative induction of RFP reporter [4],relative induction of RFP reporter [5],relative induction of RFP reporter [6],relative induction of RFP reporter [7],relative induction of RFP reporter [8],relative induction of RFP reporter [9],relative induction of RFP reporter [10],relative induction of RFP reporter [11],relative induction of RFP reporter [12],relative induction of RFP reporter [13],relative induction of RFP reporter [14],relative induction of RFP reporter [15],relative induction of RFP reporter [16],relative induction of RFP reporter [17],relative induction of RFP reporter [18],relative induction of RFP reporter [19]
NCCc1ccc(O)c(O)c1 [dopamine],0.498%,-0.00264%,0.0224%,2.79%,0.204%,0.166%,0.568%,0.0188%,0.108%,0.356%,0.249%,0.138%,0.18%,1.41%,0.0292%,0.0361%,0.433%,1.22%,0.396%
O=C(O)C(O)C(=O)O [tartronic acid],0.914%,-0.0176%,0.0119%,-1.37%,-0.481%,0.0561%,0.115%,0.00865%,0.0759%,-0.0557%,-0.449%,-0.338%,0.0532%,0.714%,-0.218%,0.00666%,-0.0821%,0.945%,0.0674%
O=C(O)c1cc(=O)c2ccccc2[nH]1 [kynurenate],-1.75%,-0.028%,-0.0535%,-9.16%,-2.49%,-0.379%,0.25%,0.0049%,-1.34%,0.113%,-0.313%,-0.383%,0.00396%,-0.284%,-0.96%,0.00297%,-2.26%,-1.57%,-0.378%
NCCS(=O)(=O)O [taurine],-0.255%,-0.0412%,-0.0223%,-0.473%,-1.59%,-0.142%,-0.215%,0.0156%,0.934%,3.14%,-0.395%,-0.387%,2.29%,0.0679%,-0.494%,0.00496%,-0.468%,-0.555%,0.38%
O=C(O)CCC(=O)O [succinate],-1.14%,-0.00365%,-0.0349%,6.43%,-0.306%,-0.187%,0.402%,0.0287%,-0.209%,-0.0829%,-0.471%,0.239%,-0.0135%,0.784%,0.357%,0.0102%,-1.2%,-1.6%,0.338%
Oc1ccccc1 [phenol],-1.65%,-0.0137%,-0.0189%,-3.17%,-2.32%,-0.39%,-0.287%,0.011%,-1.38%,-0.0887%,-0.147%,-0.522%,0.0243%,0.576%,-0.78%,-0.0073%,-2.66%,-1.14%,-0.575%
O=C(O)C[C@H](O)C(=O)O [L-malate],-0.197%,0.0102%,-0.00804%,15.3%,-2.18%,0.127%,0.34%,0.0296%,0.168%,0.148%,-0.316%,0.413%,-0.0175%,1.58%,0.88%,0.00418%,-0.286%,-0.274%,0.726%
O=C(O)/C=C/C(=O)O [fumarate],-1.09%,0.0135%,0.214%,12.2%,-0.753%,0.112%,-0.13%,-0.00283%,0.456%,0.0475%,-0.207%,0.00492%,0.00629%,0.78%,0.739%,0.00534%,-0.346%,-1.36%,0.533%
O=C(O)[C@@H](O)[C@@H](O)[C@H](O)[C@@H](O)C(=O)O [glucarate],16.6%,-0.00794%,0.00581%,-1.03%,0.559%,0.059%,0.0265%,0.0258%,0.058%,0.00441%,-0.232%,-0.08%,-0.0162%,-0.0655%,0.202%,0.0271%,0.067%,0.131%,0.127%
O=C(O)CNC(=O)c1ccccc1 [N-benzoylglycine],-2.37%,-0.0115%,21.2%,40.1%,-0.301%,-0.376%,0.0257%,0.0182%,-1.12%,-0.215%,-0.146%,-0.604%,-0.018%,-0.285%,-0.852%,-0.00397%,-2.44%,-1.84%,-0.117%
O=C(O)CC(CC(=O)O)C(=O)O [tricarballylate],-0.69%,-0.0168%,-0.036%,-2.35%,-2.41%,-0.311%,-0.332%,-0.00531%,-1.38%,-0.249%,-0.562%,-0.293%,0.0103%,1.3%,-1.15%,0.0188%,-1.48%,0.497%,-0.0817%
O=C(O)c1cccnc1 [nicotinate],-2.26%,0.00152%,1.95%,113%,-1.65%,0.0215%,-0.289%,0.0131%,-0.669%,-0.0619%,-0.587%,-0.498%,0.0909%,-0.44%,0.0721%,0.0144%,-1.31%,-1.49%,0.0778%
N[C@@H](CC(=O)O)C(=O)O [L-aspartate],-1.54%,-0.0179%,-0.0325%,3.34%,-1.17%,-0.138%,-0.00294%,0.0255%,0.356%,-0.0549%,-0.232%,0.437%,0.0772%,-0.474%,-0.175%,0.02%,-0.78%,-1.36%,0.389%
Cn1c(=O)c2c(ncn2C)n(C)c1=O [caffeine],3.23%,0.0778%,0.0418%,5.81%,-0.00438%,0.0271%,1.64%,0.0392%,0.545%,0.0177%,-0.541%,1.57%,0.0139%,0.808%,0.33%,0.0111%,-0.176%,1.6%,0.797%
